About 7,900 targets were measured; listed, in parts, are those with a hit and a random draw of the rest. About 0.6% of all pairs of compound and target were hits. Values without a mark were called inactive.
Legend:
Experiment in all cases: log2 fold change, soluble protein after heating vs DMSO (PISA); higher = thermal stabilisation; K562 cells, 10 uM, 30 min; active = over 0.2 and 3.5 SD of the protein, either way, in both replicates (recomputed)
[1] = compound: CC[C@@H]1C(=O)N(C)c2cnc(Nc3ccc(C(=O)NC4CCN(C)CC4)cc3OC)nc2N1C1CCCC1
Outline: (§1)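 Thermal stability values are relative to control samples and come from duplicates. They are expressed as log2 fold changes. For measurement, K562 cells (2×10^6 cells/mL) received 10 μM compound for 30 min, and aliquots were heated for 3 min over 48°C-58°C, pooled, and extracted at 4°C in PBS with 0.5% NP-40. Soluble protein, the supernatant after 21,000xg for 90 min, was quantified by TMTpro 16plex LC-MS/MS with equalised channel sums.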

volasertib = compound: CC[C@@H]1C(=O)N(C)c2cnc(Nc3ccc(C(=O)N[C@H]4CC[C@H](N5CCN(CC6CC6)CC5)CC4)cc3OC)nc2N1C(C)C [volasertib]
Outline: as §1

[2] = compound: CC[C@H](C)N1C=C(C2=C(C=C(C=C21)C3=CN=C(C=C3)N4CCNCC4)C(=O)NCC5=C(C=C(NC5=O)C)C)C
Outline: as §1

epoxomicin = compound: CC[C@H](C)[C@@H](C(=O)N[C@@H]([C@@H](C)O)C(=O)N[C@@H](CC(C)C)C(=O)[C@]1(CO1)C)NC(=O)[C@H]([C@@H](C)CC)N(C)C(=O)C [epoxomicin]
Outline: as §1

[3] = compound: CCn1c(C(=O)N(C2CC2)C2CC2)cc2c3c(ncn3C)c(Nc3cc(C)n(C)n3)nc21
Outline: as §1

[4] = compound: CCn1cc(-c2ccnc3[nH]c(-c4cccc(CN(C)C)c4)cc23)c(-c2ccc(NC(=O)N(C)C)cc2)n1
Outline: as §1

[5] = compound: CN(C)CC(=O)Nc1ccc2[nH]c(=O)c3ccccc3c2c1
Outline: as §1

rosiglitazone = compound: CN(CCOC1=CC=C(C=C1)C[C@H]2C(=O)NC(=O)S2)C3=CC=CC=N3 (racemic) [rosiglitazone]
Outline: as §1

[6] = compound: CN1C2=C(C3=C1C(=O)N(N=C3)CC4=CC(=CC=C4)N)SC(=C2)S(=O)C
Outline: as §1

[7] = compound: CN1CCC(CNc2ccc3ncc(-c4cccc(OC(F)(F)F)c4)n3n2)CC1
Outline: as §1

UniProt P50416, sequence (P50416 whole entry, looked up): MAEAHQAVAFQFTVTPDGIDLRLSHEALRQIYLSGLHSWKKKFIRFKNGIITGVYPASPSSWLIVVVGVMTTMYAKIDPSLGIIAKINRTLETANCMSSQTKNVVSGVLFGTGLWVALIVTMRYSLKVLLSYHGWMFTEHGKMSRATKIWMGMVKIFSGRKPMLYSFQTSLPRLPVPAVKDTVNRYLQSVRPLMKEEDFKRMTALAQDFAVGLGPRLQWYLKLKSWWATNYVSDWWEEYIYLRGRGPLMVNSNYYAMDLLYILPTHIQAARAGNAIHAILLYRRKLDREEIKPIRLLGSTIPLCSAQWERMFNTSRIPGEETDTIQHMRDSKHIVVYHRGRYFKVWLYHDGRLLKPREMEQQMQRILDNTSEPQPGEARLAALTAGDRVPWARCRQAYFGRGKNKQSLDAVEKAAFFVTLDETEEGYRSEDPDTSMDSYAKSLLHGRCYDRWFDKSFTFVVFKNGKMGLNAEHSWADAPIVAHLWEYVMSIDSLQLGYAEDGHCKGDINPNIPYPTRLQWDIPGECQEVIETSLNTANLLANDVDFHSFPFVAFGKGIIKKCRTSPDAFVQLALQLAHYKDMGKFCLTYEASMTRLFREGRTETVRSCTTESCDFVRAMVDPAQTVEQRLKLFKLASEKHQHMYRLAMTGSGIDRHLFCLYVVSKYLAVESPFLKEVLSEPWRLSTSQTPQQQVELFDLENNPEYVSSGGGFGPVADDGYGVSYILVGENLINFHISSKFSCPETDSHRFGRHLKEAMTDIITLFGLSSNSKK
UniProt P14635, sequence (P14635 whole entry, looked up): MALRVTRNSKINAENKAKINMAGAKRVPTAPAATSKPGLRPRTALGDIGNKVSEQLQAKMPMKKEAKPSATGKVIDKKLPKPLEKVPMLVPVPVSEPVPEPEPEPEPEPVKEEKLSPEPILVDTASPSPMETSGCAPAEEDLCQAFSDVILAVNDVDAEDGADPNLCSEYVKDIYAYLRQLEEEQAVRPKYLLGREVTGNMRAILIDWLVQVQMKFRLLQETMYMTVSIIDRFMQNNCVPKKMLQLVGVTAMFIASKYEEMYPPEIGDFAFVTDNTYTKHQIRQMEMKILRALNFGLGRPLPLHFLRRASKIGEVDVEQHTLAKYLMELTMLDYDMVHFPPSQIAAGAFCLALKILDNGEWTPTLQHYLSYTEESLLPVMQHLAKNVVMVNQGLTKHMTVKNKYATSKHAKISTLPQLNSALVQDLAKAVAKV
UniProt P24311, sequence (P24311 whole entry, looked up): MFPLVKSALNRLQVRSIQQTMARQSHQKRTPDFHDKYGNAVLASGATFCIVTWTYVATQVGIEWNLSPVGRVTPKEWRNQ
UniProt P09497, sequence (P09497 whole entry, looked up): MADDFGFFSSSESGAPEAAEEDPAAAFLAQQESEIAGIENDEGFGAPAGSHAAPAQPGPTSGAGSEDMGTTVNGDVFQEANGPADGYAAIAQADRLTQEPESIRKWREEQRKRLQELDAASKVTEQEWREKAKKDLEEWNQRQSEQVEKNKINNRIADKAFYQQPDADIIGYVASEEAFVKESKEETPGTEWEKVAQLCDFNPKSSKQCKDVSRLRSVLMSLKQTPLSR
UniProt P48509, sequence (P48509 whole entry, looked up): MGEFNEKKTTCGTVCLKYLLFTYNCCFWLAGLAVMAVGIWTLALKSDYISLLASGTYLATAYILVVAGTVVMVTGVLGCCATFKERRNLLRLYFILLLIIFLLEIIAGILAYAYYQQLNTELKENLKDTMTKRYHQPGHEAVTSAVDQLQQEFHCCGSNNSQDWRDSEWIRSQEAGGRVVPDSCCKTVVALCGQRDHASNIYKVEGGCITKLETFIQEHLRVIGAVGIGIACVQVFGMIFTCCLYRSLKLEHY
UniProt Q9Y3X0, sequence (Q9Y3X0 whole entry, looked up): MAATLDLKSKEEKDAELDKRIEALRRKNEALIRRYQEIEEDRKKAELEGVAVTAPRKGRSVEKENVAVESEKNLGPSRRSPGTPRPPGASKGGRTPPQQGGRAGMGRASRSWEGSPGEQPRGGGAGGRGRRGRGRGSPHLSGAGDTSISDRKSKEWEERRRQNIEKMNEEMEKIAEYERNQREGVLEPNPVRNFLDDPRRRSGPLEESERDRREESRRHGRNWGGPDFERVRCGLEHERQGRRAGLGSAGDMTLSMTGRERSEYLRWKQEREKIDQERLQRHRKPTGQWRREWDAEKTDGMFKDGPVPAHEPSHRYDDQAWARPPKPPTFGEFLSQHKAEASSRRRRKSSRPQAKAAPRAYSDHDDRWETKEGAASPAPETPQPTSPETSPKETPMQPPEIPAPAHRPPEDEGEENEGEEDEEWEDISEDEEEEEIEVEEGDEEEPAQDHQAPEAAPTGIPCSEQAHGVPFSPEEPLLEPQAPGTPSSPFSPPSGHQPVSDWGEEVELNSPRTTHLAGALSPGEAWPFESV
UniProt P33240, sequence (P33240 whole entry, looked up): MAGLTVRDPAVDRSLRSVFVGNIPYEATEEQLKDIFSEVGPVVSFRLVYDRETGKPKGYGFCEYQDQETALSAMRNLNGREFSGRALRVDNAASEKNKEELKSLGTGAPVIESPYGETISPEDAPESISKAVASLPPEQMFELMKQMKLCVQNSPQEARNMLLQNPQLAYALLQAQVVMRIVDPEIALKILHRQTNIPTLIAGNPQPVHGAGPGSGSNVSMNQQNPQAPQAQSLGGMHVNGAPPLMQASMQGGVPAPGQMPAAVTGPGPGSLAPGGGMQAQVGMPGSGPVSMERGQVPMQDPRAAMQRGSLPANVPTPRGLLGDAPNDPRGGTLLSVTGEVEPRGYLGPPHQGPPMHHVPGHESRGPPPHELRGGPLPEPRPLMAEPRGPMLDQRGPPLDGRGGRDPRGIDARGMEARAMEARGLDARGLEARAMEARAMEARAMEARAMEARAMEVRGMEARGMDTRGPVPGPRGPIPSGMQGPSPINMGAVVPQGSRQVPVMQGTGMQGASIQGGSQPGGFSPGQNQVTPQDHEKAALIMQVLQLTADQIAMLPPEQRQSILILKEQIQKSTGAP
UniProt Q9NXV6, sequence (Q9NXV6 whole entry, looked up): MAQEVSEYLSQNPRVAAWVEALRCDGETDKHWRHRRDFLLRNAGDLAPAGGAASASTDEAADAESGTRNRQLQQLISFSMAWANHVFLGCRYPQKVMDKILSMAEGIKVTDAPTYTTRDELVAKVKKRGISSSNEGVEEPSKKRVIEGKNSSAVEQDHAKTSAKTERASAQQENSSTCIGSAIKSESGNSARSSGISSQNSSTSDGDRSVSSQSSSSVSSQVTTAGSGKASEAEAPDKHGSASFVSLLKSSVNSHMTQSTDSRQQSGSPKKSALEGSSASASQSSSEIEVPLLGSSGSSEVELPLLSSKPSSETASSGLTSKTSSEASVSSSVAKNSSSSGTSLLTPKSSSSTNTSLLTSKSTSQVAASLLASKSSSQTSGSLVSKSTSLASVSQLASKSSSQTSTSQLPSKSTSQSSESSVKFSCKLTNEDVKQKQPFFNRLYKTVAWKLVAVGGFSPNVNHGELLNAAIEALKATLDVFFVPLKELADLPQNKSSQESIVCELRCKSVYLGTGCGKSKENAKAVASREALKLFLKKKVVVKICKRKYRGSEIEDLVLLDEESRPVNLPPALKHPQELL
UniProt Q14004, sequence (Q14004 whole entry, looked up): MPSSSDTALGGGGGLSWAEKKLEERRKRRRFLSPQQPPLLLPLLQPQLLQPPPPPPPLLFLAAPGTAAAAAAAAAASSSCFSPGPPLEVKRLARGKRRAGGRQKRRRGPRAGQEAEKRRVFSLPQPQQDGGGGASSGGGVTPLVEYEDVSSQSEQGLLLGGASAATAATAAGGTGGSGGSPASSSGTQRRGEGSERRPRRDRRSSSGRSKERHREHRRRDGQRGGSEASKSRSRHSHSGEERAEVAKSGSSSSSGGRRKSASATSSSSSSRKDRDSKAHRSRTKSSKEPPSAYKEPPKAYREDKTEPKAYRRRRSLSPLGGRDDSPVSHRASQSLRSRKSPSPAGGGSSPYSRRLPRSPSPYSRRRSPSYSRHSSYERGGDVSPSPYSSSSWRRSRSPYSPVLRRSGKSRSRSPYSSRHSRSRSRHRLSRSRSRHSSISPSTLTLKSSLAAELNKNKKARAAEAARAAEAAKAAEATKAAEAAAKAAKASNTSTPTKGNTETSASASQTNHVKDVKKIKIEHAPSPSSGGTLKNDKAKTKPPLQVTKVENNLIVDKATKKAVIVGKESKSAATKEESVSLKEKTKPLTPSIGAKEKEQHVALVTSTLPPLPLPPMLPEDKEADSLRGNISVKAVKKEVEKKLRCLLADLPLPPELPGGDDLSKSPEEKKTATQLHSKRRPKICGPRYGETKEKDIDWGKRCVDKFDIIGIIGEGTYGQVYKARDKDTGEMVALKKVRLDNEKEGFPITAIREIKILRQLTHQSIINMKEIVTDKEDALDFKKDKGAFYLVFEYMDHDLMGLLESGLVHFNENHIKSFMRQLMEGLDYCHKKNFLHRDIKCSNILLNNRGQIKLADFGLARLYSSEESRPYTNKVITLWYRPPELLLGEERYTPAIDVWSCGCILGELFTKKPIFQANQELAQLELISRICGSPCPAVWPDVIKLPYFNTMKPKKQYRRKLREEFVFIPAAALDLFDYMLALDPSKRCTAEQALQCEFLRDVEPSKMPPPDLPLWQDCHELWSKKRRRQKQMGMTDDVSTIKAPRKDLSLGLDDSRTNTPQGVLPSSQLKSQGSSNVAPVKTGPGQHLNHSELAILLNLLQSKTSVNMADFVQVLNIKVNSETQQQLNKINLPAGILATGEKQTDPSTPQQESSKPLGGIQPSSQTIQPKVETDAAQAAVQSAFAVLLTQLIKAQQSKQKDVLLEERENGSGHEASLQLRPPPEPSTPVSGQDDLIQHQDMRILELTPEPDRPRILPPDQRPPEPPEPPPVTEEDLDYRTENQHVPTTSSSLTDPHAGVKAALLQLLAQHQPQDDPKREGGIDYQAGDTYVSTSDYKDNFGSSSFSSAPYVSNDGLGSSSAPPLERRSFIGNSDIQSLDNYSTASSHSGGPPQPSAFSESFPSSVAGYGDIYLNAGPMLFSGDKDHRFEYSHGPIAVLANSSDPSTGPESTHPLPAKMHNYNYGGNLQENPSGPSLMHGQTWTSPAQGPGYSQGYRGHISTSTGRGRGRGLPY

| Target | log2 fold change [1] | log2 fold change (volasertib) | log2 fold change [2] | log2 fold change (epoxomicin) | log2 fold change [3] | log2 fold change [4] | log2 fold change [5] | log2 fold change (rosiglitazone) | log2 fold change [6] | log2 fold change [7] |
| --- | --- | --- | --- | --- | --- | --- | --- | --- | --- | --- |
| CDKN2AIP (UniProt Q9NXV6) | 0.096 | 0.057 | -0.001 | 0.095 | -0.017 | 0.008 | 0.046 | 0.025 | 0.03 | 0.094 |
| CPT1A (UniProt P50416) | -0.048 | -0.047 | 0.045 | -0.003 | -0.076 | -0.064 | 0.013 | 0.025 | -0.053 | 0.333 (active) |
| CDK11B (UniProt P21127) | 0.087 | 0.047 | 0.028 | -0.072 | -0.07 | -0.01 | -0.107 | 0.004 | 0.005 | 0.094 |
| CDC26 (UniProt Q8NHZ8) | 0.06 | 0.037 | -0.068 | -0.031 | 0.085 | 0.003 | 0.158 | -0.008 | 0.107 | 0.131 |
| CD151 (UniProt P48509) | 0.277 (active) | 0.157 | -0.068 | 0.041 | -0.011 | -0.058 | 0 | 0.017 | -0.095 | 0.248 |
| COQ7 (UniProt Q99807) | -0.035 | -0.009 | -0.01 | 0.013 | -0.005 | -0.041 | -0.047 | 0.038 | 0.023 | -0.05 |
| CLSPN (UniProt Q9HAW4) | -0.017 | -0.159 | -0.019 | 0.037 | 0.062 | 0.031 | -0.048 | -0.016 | 0.04 | -0.02 |
| CHMP4C (UniProt Q96CF2) | -0.23 | -0.043 | -0.014 | -0.016 | 0.06 | -0.034 | 0.005 | 0.028 | -0.206 | -0.089 |
| CA1 (UniProt P00915) | 0 | -0.02 | 0.01 | 0.016 | 0.003 | 0.042 | -0.002 | 0.045 | -0.034 | 0.134 |
| CLTB (UniProt P09497) | 0.099 | 0.134 | -0.102 | 0.032 | 0.001 | -0.006 | -0.024 | -0.013 | -0.064 | 0.106 |
| CDK13 (UniProt Q14004) | 0.025 | 0.09 | 0.034 | -0.032 | 0.087 | 0.018 | 0.004 | -0.002 | 0.233 | -0.047 |
| COX7B (UniProt P24311) | -0.011 | 0.024 | -0.052 | 0.023 | 0.065 | -0.035 | 0.04 | -0.033 | 0.015 | 0.323 (active) |
| CSTF2 (UniProt P33240) | 0.06 | 0.233 (active) | -0.024 | -0.077 | 0.011 | 0.041 | -0.048 | 0.01 | -0.085 | -0.004 |
| CCNB1 (UniProt P14635) | 0.023 | 0.026 | -0.027 | 0.083 | -0.007 | -0.004 | 0.012 | 0.017 | -0.043 | -0.032 |
| CCDC9 (UniProt Q9Y3X0) | 0.081 | 0.127 | -0.051 | -0.018 | 0.032 | 0.051 | 0.002 | 0.021 | 0.025 | 0.009 |

From the supplement of paper PMC10849652
